Data on seven compounds can be found in PubChem BioAssay (NCI).

“And” between values parts separate entries of the source, which are not always exact repeats. Equal entries are not always repeated. Compounds without any hit were thinned out: in the full panel of roughly 83,000, 20% have a hit.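 Each cell line was grown in a 96-well plate and treated with one concentration of compound for 48 hours. Values below 10 were considered active.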 Unmarked numbers belong to inactive results. The source made the active and inactive calls.

Test systems include NCI-H23 lung; NCI-H226 lung; NCI-H322M lung; HOP-62 NSCLC; NCI-H460 lung; HOP-92 NSCLC; NCI-H522 lung; A549/ATCC NSCLC; 786-0 renal; COLO 205 colon; DU-145 prostate; K-562 leukemia; MALME-3M melanoma; MDA-MB-231 breast; RXF 393 renal; SF-268 CNS; SF-295 CNS; SF-539 CNS; UACC-257 melanoma; M14 melanoma.
What all share (experiment): NCI-60 one-dose screen, 48 h (100 = growth as untreated, 0 = no growth, -100 = all killed)
Conditions in all cases: 10 µM unless noted

Turning to `COC(=O)C12C3C4C1C1C2C3C41NC(=O)c1csc([C@@H](C[C@H](C(C)C)N(C)C(=O)[C@@H](NC(=O)[C@H]2CCCCN2C)C2CC2)OC(C)=O)n1` (some centres undefined), the growth was 35.8% in the assay with NCI-H23 lung; 16.5% in the assay with NCI-H226 lung; 38.5% in the assay with NCI-H322M lung; 4.51% (active) with HOP-62 NSCLC; 7.89% (active) in the assay with NCI-H460 lung; 22.6% with HOP-92 NSCLC. In addition, the growth in the assay on NCI-H522 lung was -21.1% (active); in the assay with A549/ATCC NSCLC it was 13%; with 786-0 renal, 22.7%; in the assay on COLO 205 colon it was -65.4% (active); in the assay with DU-145 prostate it was 8.04% (active); in the assay with K-562 leukemia, 8.03% (active). The growth in the assay on MALME-3M melanoma was 63.9%; in the assay with MDA-MB-231 breast, 4.12% (active); in the assay on RXF 393 renal, 19.7%; in the assay on SF-268 CNS, 25.6%; in the assay on SF-295 CNS it was 9.2% (active); in the assay on SF-539 CNS, -24.4% (active). Further, in the assay on UACC-257 melanoma, the growth is 56%.

Turning to `Cc1cc(NC(=O)NCCCOc2ccc(N3C(N)=NC(N)=NC3(C)C)cc2Cl)ccc1S(=O)(=O)F`, the growth in the assay on NCI-H23 lung was 24.1%; in the assay with NCI-H226 lung, 55.7%; in the assay on NCI-H322M lung, 54.2%; with HOP-62 NSCLC it was 51.9%; in the assay with NCI-H460 lung, 13.6%; with HOP-92 NSCLC, 74.6%. Further, the growth with NCI-H522 lung is 7.9% (active); in the assay with A549/ATCC NSCLC, 14.7%; with 786-0 renal it was 40.1%; in the assay on COLO 205 colon it was 27.9%; with DU-145 prostate, 33.6%; in the assay on K-562 leukemia it was 25.1%. Moreover, the growth with MALME-3M melanoma is 55.6%; with MDA-MB-231 breast it was 71.7%; in the assay with RXF 393 renal, 48.6%; in the assay with SF-268 CNS, 32.7%; in the assay with SF-295 CNS, 30.4%; in the assay with SF-539 CNS it was 17.5%. The results for the growth in the assay on UACC-257 melanoma and in the assay with M14 melanoma were 25.9% and 41%, respectively.

Turning to `N#CC(C#N)=Cc1cccc(F)c1`, the growth in the assay on NCI-H23 lung was 102%; in the assay with NCI-H226 lung, 103%; in the assay with NCI-H322M lung, 104%; in the assay on HOP-62 NSCLC it was 95.2%; with NCI-H460 lung it was 105%; in the assay on HOP-92 NSCLC, 130%. Further, the growth was 99.4% in the assay on NCI-H522 lung; 100% in the assay on A549/ATCC NSCLC; 103% with 786-0 renal; 115% in the assay on COLO 205 colon; 105% in the assay on DU-145 prostate; 96.8% with K-562 leukemia. The growth with MALME-3M melanoma was 110%; with MDA-MB-231 breast it was 109%; in the assay with RXF 393 renal it was 110%; in the assay with SF-268 CNS, 99.7%; with SF-295 CNS, 105%; in the assay on SF-539 CNS, 105%. For the same compound, the growth with UACC-257 melanoma is 107%.

Take `COC(=O)C1=CCCN(C)C1`: the growth with NCI-H23 lung was 104% and 101%; in the assay on NCI-H226 lung, 100% and 101%; in the assay with NCI-H322M lung, 96.2% and 82.7%; in the assay on HOP-62 NSCLC, 109%; with NCI-H460 lung, 110% and 106%; in the assay on HOP-92 NSCLC, 76.9%. Further, the growth in the assay with NCI-H522 lung is 96.8% and 73.1%; in the assay on A549/ATCC NSCLC, 101%; in the assay with 786-0 renal it was 100% and 101%; with COLO 205 colon, 114% and 121%; in the assay on DU-145 prostate, 111% and 112%; in the assay on K-562 leukemia, 93.2% and 104%. The growth in the assay on MALME-3M melanoma is 96.2% and 109%; in the assay with MDA-MB-231 breast it was 115% and 107%; in the assay with RXF 393 renal, 102% and 106%; in the assay with SF-268 CNS, 116% and 104%; in the assay on SF-295 CNS, 97.9% and 98.3%; with SF-539 CNS, 103% and 109%. The growth with UACC-257 melanoma is 96.8%.

`CCCCCCCCCCCCCCCCCC1OCC(COC(=O)O[C@@H](C(=O)O[C@H]2C[C@@]3(O)[C@@H](OC(=O)c4ccccc4)[C@@H]4[C@]5(OC(C)=O)CO[C@@H]5C[C@H](O)[C@@]4(C)C(=O)[C@H](OC(C)=O)C(=C2C)C3(C)C)[C@@H](NC(=O)c2ccccc2)c2ccccc2)O1` (some centres undefined): the growth in the assay with NCI-H23 lung is 40.3%; in the assay with NCI-H226 lung, 53.4%; in the assay with NCI-H322M lung, 58.8%; with HOP-62 NSCLC, 60.5%; with NCI-H460 lung it was 18.2%; in the assay on HOP-92 NSCLC, 94.8%. In addition, the growth in the assay with NCI-H522 lung is 48.6%; in the assay with A549/ATCC NSCLC, 53.2%; with 786-0 renal, 80.9%; in the assay on COLO 205 colon it was 24.7%; in the assay on DU-145 prostate it was 44.4%; in the assay on K-562 leukemia it was 18.8%. Also, the growth in the assay on MALME-3M melanoma was 59.3%; in the assay with MDA-MB-231 breast it was 81.8%; with RXF 393 renal it was 28.1%; with SF-268 CNS it was 59.1%; in the assay on SF-295 CNS, 48.4%; in the assay with SF-539 CNS, 51.2%. Also, the growth in the assay with UACC-257 melanoma was 69.8%.

Turning to `CCC1(NC(=O)c2cc(F)c(F)c(F)c2F)C(=O)NC(=O)N(C(C)C)C1=O` (centres undefined), the growth is 47% in the assay on NCI-H23 lung; 139% with NCI-H226 lung; 90.2% in the assay on NCI-H322M lung; 101% in the assay with HOP-62 NSCLC; 99.7% in the assay on NCI-H460 lung; 79.9% in the assay on HOP-92 NSCLC. In addition, the growth is -5.62% (active) in the assay on NCI-H522 lung; 75.9% with A549/ATCC NSCLC; 101% in the assay on 786-0 renal; 141% in the assay on COLO 205 colon; 143% in the assay with DU-145 prostate; -26.7% (active) with K-562 leukemia. Further, the growth in the assay on MALME-3M melanoma is 90.4%; in the assay with MDA-MB-231 breast, 81.5%; in the assay on RXF 393 renal, 79.8%; with SF-268 CNS, 114%; in the assay with SF-295 CNS, 107%; with SF-539 CNS, 97.5%. The growth with UACC-257 melanoma is 70.4%.

With `O=P(O)(Nc1ccccc1)Nc1ccccc1`, the growth with NCI-H23 lung was 91.1%; in the assay with NCI-H226 lung it was 102%; with NCI-H322M lung it was 90.6%; in the assay with HOP-62 NSCLC, 83.3%; in the assay on NCI-H460 lung, 99.2%; in the assay with HOP-92 NSCLC, 89.1%. The growth is 85.6% in the assay with NCI-H522 lung; 91% in the assay with A549/ATCC NSCLC; 93.7% with 786-0 renal; 115% with COLO 205 colon; 97% in the assay on DU-145 prostate; 51.9% with K-562 leukemia. Further, the growth with MALME-3M melanoma was 94.3%; with MDA-MB-231 breast it was 109%; in the assay on RXF 393 renal, 93.9%; in the assay with SF-268 CNS, 102%; with SF-295 CNS, 96.1%; in the assay with SF-539 CNS it was 91.6%. Further, the growth in the assay on UACC-257 melanoma is 89.3%.
